This passage reports growth results from PubChem BioAssay (NCI).

Compounds without any hit were thinned out: in the full panel of roughly 83,000, 20% have a hit.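 Plates (96-well) were seeded with cells, treated with compound at one concentration, and incubated for 48 hours before percent growth was determined.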 Unmarked numbers belong to inactive results. Calls of active or inactive are those of the source. Rule for the calls: active = growth percent below 10; inactive = the rest.

The assay has as its system HL-60(TB) leukemia. The assay can be described thus: NCI-60 one-dose screen, 48 h (100 = growth as untreated, 0 = no growth, -100 = all killed). Particulars: 10 µM unless noted.
`CN(C)c1ccc(/C=N/NC(=O)c2cccc3ccccc23)c(Cl)c1`: the growth was -2.75% (active).

As for `[2H]c1nc(Nc2ncc(F)c(-c3cc(F)c4nc(C)n(C(C)C)c4c3)n2)c([2H])c([2H])c1CN1CCN(CC)CC1`, the growth was 24.6%.

As for `O=C(Nc1cccc(Br)c1)Oc1ccc(Cl)c2cccnc12`, the growth is 3.1% [100 µM] (active).

Take `COc1cc(/C=C/c2cc(/C=C/c3ccc(O)c(OC)c3)n(C(=O)Cc3ccccc3)n2)ccc1O`: the growth is -9.93% (active).

In the case of `CC1(C)N=C(N)N=C(N)N1c1cccc(CN)c1`, the growth was 86.8%.

In the case of `CCOC(=O)Cn1nnc(-c2ccc(OCc3ccccc3F)cc2)n1`, the growth was 102%.

With `C/C=C/C(N)=O`, the growth was 107%.

`COc1ccc(-c2ccc(-c3ccc(C(=N)N)cn3)o2)cc1Cl`: the growth is -59.5% (active).

`COc1ccccc1CNCCCN1C(=O)c2ccc3c4c(ccc(c24)C1=O)C(=O)N(CCCNCCCCN)C3=O`: the growth is -42% (active).

Regarding `CCCNS(=O)(=O)c1ccc(Cl)cc1`, the growth is 105%.

As for `N#Cc1c(Oc2ccc([N+](=O)[O-])cc2)nc2sc3cc(Cl)ccc3n2c1=N`, the growth is 151%.

As for `O=C(Nc1ccccc1N1CCCC1=O)c1oc2ccc(F)cc2c1-c1cnn(-c2ccccc2)c1`, the growth is 84.8% [50 µM].

Take `COc1cc(-c2nc3c(c(C)nc4c3nnn4-c3ccccc3)c(=O)o2)cc(OC)c1OC`: the growth was 105%.

For the compound `O=C(Nc1ccc(NC(=O)c2cc(=O)[nH]c3ccccc23)cc1)Nc1cccc(Cl)c1`, the growth is 78.7%.

`Nc1nc(=S)ss1`: the growth was 87.8%.

Take `Cc1ccc(S(=O)(=O)n2cc(CNc3ccc(N4CCOCC4=O)cc3)c3ccccc32)cc1`: the growth is 66.7%.

For the compound `CCn1cc(C(=O)NN=C2CCCCCC2)c(=O)c2ccc(C)nc21`, the growth was 80.2%.

For the compound `O=S1(=O)NCCN1CCNc1nccc(-c2c(-c3cccc(O)c3)nc3sccn23)n1`, the growth was 111%.

Turning to `Cc1ccc([N+](=O)[O-])cc1NC(=O)Nc1cccc(F)c1`, the growth is 58.7%.

As for `COc1ccccc1S(=O)(=O)Nc1ccc2c3c(cc(-c4cnn(C5CC5)c4)nc13)C(=O)N2C`, the growth is -10% (active).

With `COc1ccc2[nH]c(-c3ccccc3)cc2c1`, the growth is 60.7%.

Turning to `Cc1cc(C)nc(SC2=C(Nc3cc(Cl)ccc3O)C(=O)N(Cc3ccccc3)C2=O)n1`, the growth was 85.3% [30 µM].

As to `Clc1ccc2nn3c4ccccc4c(OCCN4CCOCC4)nc3c2c1`, the growth was 81.9%.

Turning to `COc1ccc(Nc2nc(Nc3cc(C)[nH]n3)c3cc(OC)c(OC)cc3n2)cc1`, the growth is -50.5% [20 µM] (active).

As for `COc1ccc(-c2cc(-c3ccccc3)nc(SCCCC(=O)NO)n2)cc1`, the growth was -31.2% (active).
